Screens from PubChem.
Bead autofluor – flagged as autofluorescent in microsphere protease counterscreen; compound autofluorescence counterscreen, microsphere flow cytometry; hits give high values; AID 624483; fluorescence intensity (test concentration not listed); 3.1% of 360,000 active; in the data active = fluorescence intensity above about 16000; inconclusive = no clear call, values can overlap the other calls
Anthrax LF prot – Bacillus anthracis LF protease inhibitors, primary screen, biochemical, multiplex microsphere, MLPCN library | multiplex microsphere protease cleavage assay | inhibition, % at 10 µM | 0.12% of 360,000 active; in the data active = inhibition above about 30%; inconclusive = no clear call, values can overlap the other calls
Target sequence (P15917 whole entry, looked up): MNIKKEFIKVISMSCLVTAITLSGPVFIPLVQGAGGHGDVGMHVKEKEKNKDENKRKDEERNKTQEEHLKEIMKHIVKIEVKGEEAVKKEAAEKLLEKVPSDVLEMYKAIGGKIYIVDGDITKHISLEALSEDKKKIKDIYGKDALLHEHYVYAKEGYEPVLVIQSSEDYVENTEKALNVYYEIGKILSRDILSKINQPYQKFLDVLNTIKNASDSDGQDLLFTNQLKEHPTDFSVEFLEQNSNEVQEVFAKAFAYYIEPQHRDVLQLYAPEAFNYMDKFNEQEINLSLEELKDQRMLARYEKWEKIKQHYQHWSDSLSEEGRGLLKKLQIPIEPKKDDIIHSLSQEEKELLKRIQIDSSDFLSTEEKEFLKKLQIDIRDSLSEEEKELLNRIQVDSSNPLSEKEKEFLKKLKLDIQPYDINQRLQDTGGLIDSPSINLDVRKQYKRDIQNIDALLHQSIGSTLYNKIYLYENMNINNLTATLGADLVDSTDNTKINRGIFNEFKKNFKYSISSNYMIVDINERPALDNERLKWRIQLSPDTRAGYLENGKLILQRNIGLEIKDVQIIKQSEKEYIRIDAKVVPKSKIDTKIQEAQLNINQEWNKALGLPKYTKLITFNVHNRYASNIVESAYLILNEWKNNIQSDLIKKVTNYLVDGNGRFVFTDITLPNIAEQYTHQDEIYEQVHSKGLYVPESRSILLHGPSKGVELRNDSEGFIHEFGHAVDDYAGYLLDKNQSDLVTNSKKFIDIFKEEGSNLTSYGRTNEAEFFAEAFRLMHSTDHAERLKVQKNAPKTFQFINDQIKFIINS
MazF activator – activators of E. coli MazEF toxin-antitoxin RNase, primary screen, biochemical, fluorescence, uHTS. FAM/BHQ RNA-DNA oligo cleavage fluorescence, 5 h. activation, % at 20 µM. 0.32% of 350,000 active. AID 504720, 2011; in the data active = activation above about 50%
BoNT-A LC inh2 – BoNT/A light chain protease inhibitors, primary screen, biochemical, flow cytometry, MLPCN library; multiplex microsphere protease substrate cleavage; inhibition, % at 10 µM; 0.17% of 360,000 active; Botulinum neurotoxin type A light chain protease (Clostridium botulinum A str. ATCC 3502); in the data active = inhibition above about 30%; inconclusive = no clear call, values can overlap the other calls
BoNT-F LC inh – BoNT/F light chain protease inhibitors, primary screen, biochemical, flow cytometry, MLPCN library | AID 588497, 2011 | inhibition, % at 10 µM | 0.22% of 360,000 active | Botulinum neurotoxin type F light chain protease (Clostridium botulinum) | Multiplex microsphere protease cleavage assay; in the data active = inhibition above about 35%, passing the limit was not always enough; inconclusive = no clear call, values can overlap the other calls
BH1578 lux ind – inducers of Vibrio cholerae quorum light production without autoinducers, primary screen, BH1578 luxS cqsA deficient, single point; 0.16% of 350,000 active; AID 588436, 2011; V. cholerae BH1578 lux reporter, luminescence, 6 h; activation, % at 18.7 µM; in the data active = activation mostly above about 9.7%, no sharp cut-off; inconclusive = no clear call, values can overlap the other calls; inactive = mostly below about 3.7%
BoNTA LC inh 1 – BoNT/A light chain protease inhibitors, confirmation, biochemical, flow cytometry, cherry pick 1; inhibition, % at 10 µM; AID 602139, 2011; 3% of 720 active; multiplex microsphere protease assay; shares compounds with BoNT-F LC inh; in the data active = inhibition above about 32%
BoNTF LC inh 1 – BoNT/F light chain protease inhibitors, confirmation, biochemical, flow cytometry, cherry pick 1; shares compounds with BoNT-F LC inh; multiplex microsphere protease cleavage assay; inhibition, % at 10 µM; 720 tested, under 10 active
LF protease CP1 – Bacillus anthracis LF protease inhibitors, confirmation, biochemical, multiplex microsphere, cherry pick 1; shares compounds with BoNT-F LC inh; multiplex microsphere protease cleavage assay; inhibition, % at 10 µM; 720 tested, under 10 active; AID 602142, 2011
Large screens that a line does not name were inactive (follow-up assays come after a bar, where shown). A selection: hits, their analogues and other compounds. The true share with any hit is near 3.9%. Unless noted, no rule for the calls is given here.

O=C(Nc1cccc([N+](=O)[O-])c1)NN1CCCCCC1	none
Cc1ccc(-c2nnc(-c3cccnc3)o2)cc1	BoNT-F LC inh 56 | BoNTA LC inh 1 inactive | BoNTF LC inh 1 inactive | LF protease CP1 inactive
COc1ccccc1N1CCN(C2CCCN(S(=O)(=O)c3ccccc3)C2)CC1 (centres undefined)	Bead autofluor inconclusive
COc1ccccc1S(=O)(=O)Cc1ccc(C(=O)N2CCN(c3cccc(Cl)c3)CC2)o1	none
COCCNC(=O)C(c1ccc(C)cc1)N(Cc1ccco1)C(=O)CCC(=O)Nc1ccccn1 (centres undefined)	none
Cc1ccc(Cn2ccccc2=N)cc1	none
CCCn1nc(C(=O)Nc2cc(C(=O)OC)ccc2C)c2ccccc2c1=O	none
Cc1c(N=NC2=C(O)CC(C)(C)CC2=O)c(=O)n(-c2ccccc2)n1C	none
COC(=O)Cc1ccc(OC2(C)CCN(Cc3ccccc3)C2)cc1 (centres undefined)	none (no result: MazF activator)
CCCCc1ccc(C(=O)NC(C(=O)O)C(C)C)cc1 (centres undefined)	BoNT-A LC inh2 31.2, BoNT-F LC inh 40.1 | BoNTA LC inh 1 inactive | BoNTF LC inh 1 inactive | LF protease CP1 inactive
Cc1cc(C(=O)Cn2nnc3ccccc3c2=O)c(C)n1Cc1cccs1	none
O=C(Nc1ccccc1)C1CCN(c2nccs2)CC1	Bead autofluor inconclusive, Anthrax LF prot 40, BoNT-A LC inh2 40, BoNT-F LC inh inconclusive | BoNTA LC inh 1 inactive | BoNTF LC inh 1 inactive | LF protease CP1 inactive
CCn1c(CCNC(=O)c2ccc(OC)c(OC)c2)nc2ccccc21	BoNT-F LC inh 40 | BoNTA LC inh 1 inactive | BoNTF LC inh 1 inactive | LF protease CP1 inactive
CCC(=O)NC(=S)Nc1cccc(Cl)c1N1CCCCC1	none
c1csc(-c2ncc3ccccn23)c1	none
O=S(=O)(c1ccc(NC(=S)NCc2ccc(F)cc2)cc1)N1CCOCC1	none
COc1ccc(S(=O)(=O)N2CCN(C)CC2)cc1	BoNT-F LC inh 74 | BoNTA LC inh 1 inactive | BoNTF LC inh 1 inactive | LF protease CP1 inactive
CCOC(=O)CSc1nc2sc3c(c2c(=O)n1-c1ccc(OC)cc1)CCN(C)C3	BoNT-A LC inh2 42, BoNT-F LC inh inconclusive | BoNTA LC inh 1 inactive | BoNTF LC inh 1 inactive | LF protease CP1 inactive
Cc1ccc(OCCNC(=O)c2ccccc2O)cc1	BoNT-F LC inh 36 | BoNTA LC inh 1 inactive | BoNTF LC inh 1 inactive | LF protease CP1 inactive
Nc1nc(-c2cc3ccccc3o2)cs1	none
CC1CCC(NC(=O)c2nn(C)c(=O)c3ccccc23)CC1 (centres undefined)	none
N#Cc1ccc(-c2ccco2)nc1SCC(=O)c1ccc(Cl)cc1	Anthrax LF prot 41, BoNT-A LC inh2 55, BoNT-F LC inh inconclusive (no result: BH1578 lux ind) | BoNTA LC inh 1 inactive | BoNTF LC inh 1 inactive | LF protease CP1 inactive
CCN(CC)S(=O)(=O)c1ccc(N2CCOCC2)c(NC(=O)C2CCCO2)c1 (centres undefined)	none
COc1ccc(CCN2CC(C(=O)NC3CCOCC3)CCC2=O)cc1 (centres undefined)	none
COc1ccc(C(=O)NC(=S)Nc2ccc(Cl)c(C(=O)O)c2)cc1	none
Cc1ccc(CSC2=Nc3ccccc3C3=NC(=O)CN23)cc1	BoNT-F LC inh 35.5 | BoNTA LC inh 1 inactive | BoNTF LC inh 1 inactive | LF protease CP1 inactive
Nc1c(C(=O)Nc2nccs2)sc2nc(-c3cccs3)cc(C(F)(F)F)c12	MazF activator 115, BoNT-F LC inh 82 | BoNTA LC inh 1 inactive | BoNTF LC inh 1 inactive | LF protease CP1 inactive
NS(=O)(=O)c1cccc(NC(=O)CC(NC(=O)c2ccccc2Cl)c2ccccc2)c1 (centres undefined)	BoNT-F LC inh 35 | BoNTA LC inh 1 inactive | BoNTF LC inh 1 inactive | LF protease CP1 inactive
COc1cccc(N2CC(O)Cn3c2nc2c3c(=O)[nH]c(=O)n2C)c1 (centres undefined)	BoNT-F LC inh 41 | BoNTA LC inh 1 inactive | BoNTF LC inh 1 inactive | LF protease CP1 inactive
Cc1c(C(=O)Nc2ccccc2[N+](=O)[O-])csc1-c1ccccc1	BoNT-F LC inh 39 | BoNTA LC inh 1 inactive | BoNTF LC inh 1 inactive | LF protease CP1 inactive
Fc1ccc(-c2ncc3ccccn23)cc1	BoNT-A LC inh2 35.6 | BoNTA LC inh 1 inactive | BoNTF LC inh 1 inactive | LF protease CP1 inactive
Brc1ccc(-c2ncc3ccccn23)cc1	none | BoNTA LC inh 1 inactive | BoNTF LC inh 1 inactive | LF protease CP1 inactive
CCC(C)c1cc(S(=O)(=O)N2CCOCC2)ccc1OC (centres undefined)	BoNT-F LC inh 43.7 | BoNTA LC inh 1 inactive | BoNTF LC inh 1 inactive | LF protease CP1 inactive
O=C(O)C1CCCCC1C(=O)NCCCN1CCCC1=O (centres undefined)	BoNT-F LC inh 48 | BoNTA LC inh 1 inactive | BoNTF LC inh 1 inactive | LF protease CP1 inactive
O=c1ccn(CCc2c[nH]c3ccccc23)c2c1CCCC2	none
CC(C)CNS(=O)(=O)c1ccc(CCC(=O)NC2CCCCC2)cc1	Anthrax LF prot 59 | BoNTA LC inh 1 inactive | BoNTF LC inh 1 inactive | LF protease CP1 inactive
CCOc1cc(NS(=O)(=O)c2ccc(Cl)cc2)c(OCC)cc1NC(=O)CC(C)C	none
Cc1nc(N2CCN(C(c3ccccc3)c3ccccc3)CC2)[nH]c(=O)c1C	BoNT-F LC inh 35 | BoNTA LC inh 1 inactive | BoNTF LC inh 1 inactive | LF protease CP1 inactive
CCCCC(=O)N(C)c1c(CC)nc2c(OCc3ccccc3C)cccn12	none (no result: MazF activator)
CCC(=O)Nc1ccc2c(c1)nc1n2CCSC1	none (no result: Bead autofluor, Anthrax LF prot, BoNT-A LC inh2, BoNT-F LC inh)
Cc1nc2nc(CSc3ccc(Cl)cc3)cc(=O)n2[nH]1	BoNT-F LC inh 79 | BoNTA LC inh 1 inactive | BoNTF LC inh 1 inactive | LF protease CP1 inactive
COCCNC(=O)c1ccc(CS(=O)(=O)c2ccccc2C)o1	none
CCCCNC(=O)Cn1cnc([N+](=O)[O-])n1	BoNT-F LC inh 40 | BoNTA LC inh 1 inactive | BoNTF LC inh 1 inactive | LF protease CP1 inactive
COc1ccc(C)cc1S(=O)(=O)N1CCCC(C(=O)NC2CC2)C1 (centres undefined)	none
